Results filed as inconclusive are left out. Active and inactive are the calls of the source. The calls were made as follows, unless noted: active = hit-call score of the fitted dose curve at least 0.9, where 1 is the maximum; inactive = score below 0.9. Peptide text beside a SMILES is read from it.
Key:
[1] = CCTE_Harrill_HTTr_CellCount_MCF7: CCTE's Cell Proliferation Assessment for the High-Throughput Transcriptomics (HTTr) Platform, Harrill Lab (AID 2284012; active = hit-call score of the fitted dose curve at least 0.9, where 1 is the maximum;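 also: count of Hoechst-stained nuclei per well by high-content imaging in MCF-7 cells; cells exposed to compound for six hours; intended direction is loss of nuclei count meaning fewer cells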)
Outline: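 Nuclei counting (Hoechst, high content imaging) in MCF-7 after a 6 h treatment at eight concentrations. Activity fitted bidirectionally, DMSO as negative control.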

[2] = CCTE_Shafer_MEA_acute_burst_number: CCTE's Neural Acute Assay for Single-Electrode Bursts, Shafer Lab (AID 2284013)
Outline: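 Rat cortical cultures, DIV 13/15; 40 min baseline, then 40 min with compound 0.03-40 uM, 37 C. Spikes: 300-5000 Hz band-pass, threshold 8x rms noise. Readout = % change in single-electrode bursts vs baseline, loss-of-signal fit.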

[3] = CCTE_Shafer_MEA_acute_burst_duration_mean: CCTE's Neural Acute Assay for Mean Burst Duration, Shafer Lab (AID 2284014);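 also: hits are decreases in mean burst duration relative to DMSO controls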
Outline: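 Primary rat cortical neurons on 16-electrode MEA wells, treated on DIV 13 or 15 with compound (0.03-40 uM; ≥3 wells each). 40-min baseline and 40-min exposure recordings at 37 C; percent change in mean burst duration per well versus DMSO.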

[4] = CCTE_Shafer_MEA_acute_per_burst_spike_number_mean: CCTE's Neural Acute Assay for Average Number of Spikes Per Burst, Shafer Lab (AID 2284015);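 also: hits are decreases in mean spikes per burst versus baseline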
Outline: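 Primary rat cortical neurons on 48-well MEA plates, treated on DIV 13 or 15 at 0.03-40 uM. Spontaneous activity recorded 40 min before and 40 min after compound at 37 C; percent change in mean spikes per single-electrode burst per well, fitted in the loss direction versus DMSO.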

[5] = CCTE_Shafer_MEA_acute_interburst_interval_mean: CCTE's Neural Acute Assay for Mean Interburst Interval, Shafer Lab (AID 2284016);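 also: percent change of mean interburst interval versus each well's own pre-dose baseline; curves fitted for decrease in interburst interval relative to DMSO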
Outline: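 Primary rat cortical neurons on 16-electrode MEA wells were recorded 40 min at baseline on DIV 13 or 15, then 40 min after compound (0.03-40 uM), at 37 C. Value is percent change in mean interburst interval per well, DMSO as negative control.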

[6] = CCTE_Shafer_MEA_acute_burst_percentage_mean: CCTE's Neural Acute Assay for Percentage of Spikes in a Burst, Shafer Lab (AID 2284017);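 as to AC50: curve fitted for loss of signal so potency reflects decreased burst percentage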
Outline: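 Primary rat cortical neurons on 16-electrode MEA wells; 40 min baseline recorded at DIV 13 or 15, then 40 min after compound (0.03-40 uM) at 37 C. Well-mean fraction of spikes in single-electrode bursts; percent change from baseline, DMSO as negative control.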

[7] = CCTE_Shafer_MEA_acute_burst_percentage_std: CCTE's Neural Acute Assay for Standard Deviation of Burst Percentage, Shafer Lab (AID 2284018);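 also: fitted in the negative direction so actives lower burst percentage SD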
Outline: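 Primary rat cortical neurons on 16-electrode MEA wells were recorded 40 min at baseline (DIV 13 or 15), then 40 min after compound (0.03-40 uM), at 37 C. Well value is SD across electrodes of spikes-in-bursts/total spikes; endpoint is percent change, DMSO-referenced.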

[8] = CCTE_Shafer_MEA_acute_per_network_burst_spike_number_std: CCTE's Neural Acute Assay for Standard Deviation of Number of Spikes in a Network Burst, Shafer Lab (AID 2284020);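 also: fitted for decrease in spike-number SD versus DMSO so actives lower it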
Outline: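 Primary rat cortical neurons on 48-well MEAs (16 electrodes/well) recorded at DIV 13 or 15: 40-min baseline, then 40 min with compound (0.03-40 uM), 37 C. Value is percent change in SD of spikes per network burst, relative to DMSO.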

[9] = CCTE_Shafer_MEA_acute_per_network_burst_electrodes_number_mean: CCTE's Neural Acute Assay for Mean Number of Electrodes in a Network Burst, Shafer Lab (AID 2284021);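 also: curves fitted for decreases only so hits reduce electrodes per burst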
Outline: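 Readout: % change in mean electrodes active per network burst, post- vs pre-treatment, each well. Spikes detected at 8x rms noise after 300-5000 Hz band-pass; rat cortical cultures, DIV 13/15, compounds 0.03-40 uM, DMSO baseline.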

[10] = CCTE_Shafer_MEA_acute_network_burst_percentage: CCTE's Neural Acute Assay for Percentage of Network Bursts, Shafer Lab (AID 2284022);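 also: curves fitted for loss so actives lower network burst percentage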
Outline: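 Rat cortical cultures, DIV 13/15; 20 min equilibration, 40 min baseline, compound 0.03-40 uM, 40 min recording, 37 C. Spikes: 300-5000 Hz band-pass, threshold 8x rms noise. Readout: % change in network-burst spike fraction; loss direction vs DMSO.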

In the case of `COc1ccc(C(=O)c2ccccc2)c(O)c1`, the outcome [1] is reported as “inactive”.

With `CC(=O)c1ccccc1O` the outcome [1] was “inactive”.

With `CCCCCCCO` the outcome [1] was “inactive”.

With `CCC(C)C(=O)OC` (stereo not given) the outcome [1] was “inactive”.

In the case of `CCCCC1C(=O)N(c2ccccc2)N(c2ccccc2)C1=O`, the outcome [1] is reported as “inactive”.

In the case of `CC(=O)OCc1ccccc1`, the outcome [1] is reported as “inactive”.

With `CC(=O)CCC1=C(C)CCCC1(C)C` the outcome [1] was “inactive”.

In the case of `COc1cc(O)c(C(=O)c2ccccc2)cc1S(=O)(=O)O`, the outcome [1] is reported as “inactive”.

With `CC(=O)OC1CCCCC1C(C)(C)C` (stereo not given) the outcome [1] was “inactive”.

For `O=C(OCc1ccccc1)c1ccc(O)cc1`, the outcome [1] was “inactive”.

In the case of `CC(C)(CO)C(O)C(=O)NCCCO` (stereo not given), the outcome [1] is reported as “inactive”.

With `CC(=O)OCCc1ccccc1` the outcome [1] was “inactive”.

For `COC(=O)C=Cc1ccccc1`, the outcome [1] was “inactive”.

With `CC(C)[N+](C)(CCOC(=O)C1c2ccccc2Oc2ccccc21)C(C)C` the outcome [1] was “inactive”.

For `Cc1noc(NS(=O)(=O)c2ccc(N)cc2)c1C`, the outcome [1] was “inactive”.

With `Fc1ccc(Br)cc1` the outcome [1] was “inactive”.

With `O=C(Oc1ccccc1)c1ccccc1O` the outcome [1] was “inactive”.

With `C=C(C)[C@@H]1CC=C(C)CC1` the outcome [1] was “inactive”.

With `CC(=O)c1ccc(S(=O)(=O)NC(=O)NC2CCCCC2)cc1` the outcome [1] was “inactive”.

With `CCCc1ccc(O)c(OC)c1` the outcome [1] was “inactive”.

With `O=C(O[C@@H]1Cc2c(O)cc(O)cc2O[C@@H]1c1cc(O)c(O)c(O)c1)c1cc(O)c(O)c(O)c1` the outcome [1] was “inactive”.

For `C=CCCCCCCCCC=O`, the outcome [1] was “inactive”.

For `CC(=O)OCC=C(C)C`, the outcome [1] was “inactive”.

With `CC(=O)/C=C/C1C(C)=CCCC1(C)C` (stereo not given) the outcome [1] was “inactive”.

For `COc1ccc(-c2coc3cc(O)cc(O)c3c2=O)cc1`, the outcome [1] was “inactive”.

With `CC(=O)CCC=C(C)C` the outcome [1] was “inactive”.

In the case of `C=C[C@@]1(C)CC(=O)[C@]2(O)[C@@]3(C)[C@@H](O)CCC(C)(C)[C@@H]3[C@H](O)[C@H](OC(C)=O)[C@@]2(C)O1`, the outcome [1] is reported as “inactive”.

In the case of `Cc1ccc(C)c(OCCCC(C)(C)C(=O)O)c1`, the outcome [1] is reported as “inactive”.

For `Oc1ccc(-c2ccccc2)c(Cl)c1`, the outcome [1] was “inactive”.

With `CCCCC(C=O)CC` (stereo not given) the outcome [1] was “inactive”.

For `Nc1ncnc2nc[nH]c12`, the outcome [1] was “inactive”.

For `CC(C=O)c1ccccc1` (stereo not given), the outcome [1] was “inactive”.

For `CCCCCCC=O`, the outcome [1] was “inactive”.

With `CC(C)OC(=O)c1ccccc1` the outcome [1] was “inactive”.

With `CCCCOCC(C)O` (stereo not given) the outcome [1] was “inactive”.

For `CCC(C)c1ccccc1` (stereo not given), the outcome [1] was “inactive”.

With `CC(C)C(=O)OCCc1ccccc1` the outcome [2] was “inactive”, the outcome [3] was “inactive” and the outcome [4] was “inactive”. The outcome [5] was “inactive”, the outcome [6] was “inactive” and the outcome [7] was “inactive”. For the same molecule, the outcome [8] was “inactive”, the AC50 [9] was 21.3 nM (active) and the outcome [10] was “inactive”.

In the case of `Nc1cccc(N)n1`, the AC50 [2] is reported as 3 nM (active), the outcome [3] is reported as “inactive” and the AC50 [4] is reported as 15.4 nM (active). For the same molecule, the outcome [5] was “inactive”, the AC50 [6] was 3 nM (active) and the AC50 [7] was 3 nM (active). For the same molecule, the AC50 [8] was 11.7 nM (active), the outcome [9] was “inactive” and the AC50 [10] was 3.18 nM (active).

With `CC1=CCC(C(C)C)C=C1` (stereo not given) the outcome [1] was “inactive”.

For `CC(CCC(=O)O)(c1ccc(O)cc1)c1ccc(O)cc1`, the outcome [2] was “inactive”, the outcome [3] was “inactive” and the outcome [4] was “inactive”. For the same molecule, the outcome [5] was “inactive”, the outcome [6] was “inactive” and the outcome [7] was “inactive”. For the same molecule, the outcome [8] was “inactive”, the outcome [9] was “inactive” and the outcome [10] was “inactive”.

In the case of `O=C(O)CCCC(=O)O`, the outcome [1] is reported as “inactive”.

In the case of `CC(C)(C)NC(=O)[C@H]1CC[C@H]2[C@@H]3CC[C@H]4NC(=O)C=C[C@]4(C)[C@H]3CC[C@]12C`, the outcome [1] is reported as “inactive”.

For `CCCCCCCCCCCC(=O)N(C)CC(=O)O`, the outcome [2] was “inactive”, the outcome [3] was “inactive” and the AC50 [4] was 2900 nM (active). The AC50 [5] was 22800 nM (active), the AC50 [6] was 20200 nM (active) and the AC50 [7] was 57.6 nM (active). The AC50 [8] was 14600 nM (active), the AC50 [9] was 2900 nM (active) and the AC50 [10] was 23100 nM (active).

With `CN(C)c1ccc2nc3ccc(=[N+](C)C)cc-3sc2c1` the outcome [1] was “inactive”.

With `COC(=O)[C@H](Cc1ccccc1)NC(=O)[C@@H](N)CC(=O)O` (H-Asp-Phe-OMe) the outcome [2] was “inactive”, the outcome [3] was “inactive” and the outcome [4] was “inactive”. The outcome [5] was “inactive”, the outcome [6] was “inactive” and the outcome [7] was “inactive”. The outcome [8] was “inactive”, the AC50 [9] was 15000 nM (active) and the outcome [10] was “inactive”.

For `C=C1C[C@H]2[C@@H]3C=C(C)C4=CC(=O)CC[C@]4(C)[C@H]3CC[C@]2(C)[C@@]1(OC(C)=O)C(C)=O`, the outcome [1] was “inactive”.

In the case of `CC/C=C\CCOC(=O)c1ccccc1O`, the outcome [2] is reported as “inactive”, the outcome [3] is reported as “inactive” and the outcome [4] is reported as “inactive”. For the same molecule, the AC50 [5] was 15000 nM (active), the outcome [6] was “inactive” and the outcome [7] was “inactive”. For the same molecule, the outcome [8] was “inactive”, the outcome [9] was “inactive” and the outcome [10] was “inactive”.

With `CC=CC(=O)OCC(C)C` the outcome [1] was “inactive”.

For `Cc1c(C(=O)c2c[nH]n(C)c2=O)ccc(S(C)(=O)=O)c1C1=NOCC1`, the outcome [1] was “inactive”, the outcome [2] was “inactive” and the outcome [3] was “inactive”. For the same molecule, the outcome [4] was “inactive”, the outcome [5] was “inactive” and the outcome [6] was “inactive”. The outcome [7] was “inactive”, the outcome [8] was “inactive” and the outcome [9] was “inactive”. For the same molecule, the outcome [10] was “inactive”.

In the case of `CC1(C)CC(O)CC(C)(C)N1[O]`, the outcome [1] is reported as “inactive”, the outcome [2] is reported as “inactive” and the outcome [3] is reported as “inactive”. For the same molecule, the outcome [4] was “inactive”, the outcome [5] was “inactive” and the outcome [6] was “inactive”. The outcome [7] was “inactive”, the outcome [8] was “inactive” and the outcome [9] was “inactive”. For the same molecule, the AC50 [10] was 20.4 nM (active).

For `CCCC(C)C(=O)OCC` (stereo not given), the outcome [2] was “inactive”, the outcome [3] was “inactive” and the outcome [4] was “inactive”. The outcome [5] was “inactive”, the outcome [6] was “inactive” and the outcome [7] was “inactive”. The outcome [8] was “inactive”, the outcome [9] was “inactive” and the outcome [10] was “inactive”.

From PubChem BioAssay (EPA / NIEHS)
